PubChem BioAssay (NCI)
This is part of a sample that, as a whole, favours compounds with a hit. Of some 79,000 tested, about 15% had one in any assay. A number with no mark means an inactive call. The source made the active and inactive calls. Rule as the data show it: active = growth inhibition above about 70%; inactive = the rest.

What was measured:
[1] = NCI Yeast Anticancer Drug Screen. Data for the rad50 strain (AID 155);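 also: 0% = growth of vehicle-only cultures of the same strain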; settings: S. cerevisiae rad50 strain growth inhibition, stronger effect = higher value
In short: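 DNA repair mutant yeast, compound exposure, growth read-out; inhibition is taken relative to vehicle.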

[2] = NCI Yeast Anticancer Drug Screen. Data for the mec2-1 strain (AID 157); settings: S. cerevisiae mec2-1 strain, stronger effect = higher value
In short: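 Mutant yeast (mec2-1) grown with compound; growth inhibition relative to vehicle control reported.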

[3] = NCI Yeast Anticancer Drug Screen. Data for the sgs1 mgt1 strain (AID 161);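 also: 0% = growth of cultures given vehicle only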; settings: S. cerevisiae sgs1 mgt1 strain, stronger effect = higher value
In short: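 Compounds are added to genetically altered yeast, and growth is compared with cultures given vehicle alone to give percent inhibition.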

[4] = NCI Yeast Anticancer Drug Screen. Data for the cln2 rad14 strain (AID 165);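 also: 0% = growth equal to vehicle treated cultures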; settings: S. cerevisiae cln2 rad14 strain, stronger effect = higher value
In short: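 Readout is yeast growth inhibition versus vehicle-treated controls, using a strain with cln2 and rad14 alterations exposed to compound.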

[5] = NCI Yeast Anticancer Drug Screen. Data for the bub3 strain (AID 167); settings: S. cerevisiae bub3 mutant strain, stronger effect = higher value
In short: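 In this screen, a yeast mutant lacking normal mitotic checkpoint function is challenged with compound. Relative growth versus vehicle gives the inhibition value.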

[6] = NCI Yeast Anticancer Drug Screen. Data for the mlh1 rad18 strain (AID 175); settings: S. cerevisiae mlh1 rad18 strain growth inhibition, stronger effect = higher value
In short: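 Genetically defined yeast (DNA repair-deficient) exposed to compounds; growth inhibition determined relative to vehicle.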

[7] = at 5.0 µM (retest, dose inferred, filed as 0.5)
[8] = at 50.0 µM (retest, dose inferred, filed as 5.0)

Row | SMILES | growth inhibition [1, 7] | growth inhibition [1, 8] | growth inhibition ([1]; at 50.0 µM) | growth inhibition [2, 7] | growth inhibition [2, 8] | growth inhibition ([2]; at 50.0 µM) | growth inhibition [3, 7] | growth inhibition [3, 8] | growth inhibition ([3]; at 50.0 µM) | growth inhibition [4, 7] | growth inhibition [4, 8] | growth inhibition ([4]; at 50.0 µM) | growth inhibition [5, 7] | growth inhibition [5, 8] | growth inhibition ([5]; at 50.0 µM) | growth inhibition [6, 7] | growth inhibition [6, 8] | growth inhibition ([6]; at 50.0 µM)
1 | CCCCC(=O)c1nc(N(CC2CCCCC2)C(=O)NC)sc1N | -3% | 11% | 1.8% | -4% | 35% | -13.4% | -1% | 57% | 7.75% | -1% | 7% | 44.2% | -3% | 33% | 6.3% | -3% | 12% | 16.8%
2 | CC1=C(C)C(=O)C2=C(OCCCO2)C1=O | -9% | -12% | -6.55% | 9% | -19% | -21.1% | -2% | 11% | -0.8% | -21% | 5% | 5.35% | -13% | -19% | 48.8% | -24% | -19% | 10%
3 | CC1=Cc2cc3[n-]c(cc4nc(cc5[n-]c(cc1n2)cc5C)C(C)=C4CCC(=O)O)c(CCC(=O)O)c3C.[Pd+2] | 0% | 72% (active) | 15.1% | 2% | 55% | 26% | 0% | 80% (active) | 12.2% | -11% | 61% | 62.8% | -3% | 69% | 7.7% | -1% | 73% (active) | 10.6%
4 | CN1CC(CN2CCCCC2)C(O)C(c2ccccc2)C1 (configuration not stated) | -3% | -1% | 10.2% | -5% | -1% | -4.5% | -3% | 6% | 9.3% | -5% | -3% | 34.4% | -4% | -8% | 2.65% | -3% | -2% | 56.5%
5 | COC(=O)c1ccc(CSc2ccc(OC)cc2)cc1 | 16% | 84% (active) | 88.5% (active) | -14% | 75% (active) | 83.2% (active) | 8% | 92% (active) | 88.3% (active) | 2% | 83% (active) | 80.9% (active) | 1% | 80% (active) | 85.2% (active) | -21% | 91% (active) | 85.3% (active)
6 | O=S1(=O)CCN(c2ccccc2CC(c2c[nH]c3ccccc23)c2c[nH]c3ccccc23)CC1 | 29% | 90% (active) | 88.5% (active) | -5% | 73% (active) | 74.8% (active) | 3% | 79% (active) | 87.7% (active) | 5% | 62% | 86.2% (active) | 14% | 89% (active) | 90.6% (active) | 34% | 94% (active) | 91.9% (active)
7 | COc1ccc(CCCCC(=O)O)cc1O | -155% | -161% | 40.9% | -52% | -54% | 14.1% | -56% | -65% | 29.9% | -57% | -55% | 61.9% | -69% | -80% | 2.5% | -117% | -117% | 28.4%
8 | O=c1[nH]cnc2c1ncn2CCc1ccccc1 | 0% | -6% | -11.6% | -6% | -2% | -1.55% | -3% | -5% | -4.45% | -4% | 3% | 49.1% | 0% | 4% | 4.85% | 4% | -10% | -19.8%
9 | C=CCOCCC=O | 7% | 38% | 45.4% | 3% | 5% | 14.2% | 2% | 4% | 36% | 4% | 2% | -20.4% | 4% | -3% | 47.7% | 4% | 11% | 54.6%
10 | O=C1C=C(c2ccccc2)OC(c2ccccc2)C1 (configuration not stated) | -150% | -112% | 43.1% | -52% | -59% | 41.8% | -63% | -37% | 15.2% | -69% | -67% | -38.4% | -68% | -25% | 44.1% | -141% | -97% | 27.3%
11 | CC1(C)CC(=O)C(C(c2ccc3c(c2)OCO3)N2CCOCC2)C(=O)C1 (configuration not stated) | -22% | -17% | 99.2% (active) | 9% | -13% | 99.5% (active) | -21% | 4% | 99.3% (active) | -9% | 3% | 98.2% (active) | 20% | -11% | 98.8% (active) | -26% | -27% | 99.1% (active)
12 | Ic1[nH]c(I)c(I)c1I | 13% | 97% (active) | 95.2% (active) | 16% | 98% (active) | 95% (active) | 10% | 95% (active) | 97% (active) | -2% | 96% (active) | 94.3% (active) | 14% | 98% (active) | 96.7% (active) | 11% | 95% (active) | 92.7% (active)
13 | CCCCCCCCCCCCCC/[N+]([O-])=C/c1ccc([N+](=O)[O-])o1 | 7% | 18% | 50.1% | 2% | 10% | 45.3% | 8% | 70% (active) | 50.1% | 8% | 13% | 29.8% | 0% | 14% | 78% (active) | 8% | 79% (active) | 54.2%
14 | Cc1ccc2cccc(N)c2c1 | 1% | 2% | -12.4% | 3% | 9% | -2.2% | 2% | 4% | -21.8% | 1% | -9% | 46.4% | 8% | 12% | -5.15% | 2% | 8% | 44.9%
15 | Cc1cc2c(C(C)C)c(O)c(O)c(C=Nc3ccc(C(=O)O)cc3)c2c(O)c1-c1c(C)cc2c(C(C)C)c(O)c(O)c(C=Nc3ccc(C(=O)O)cc3)c2c1O | 14% | 97% (active) | 91.8% (active) | 27% | 98% (active) | 91.2% (active) | 34% | 97% (active) | 61.4% | -3% | 95% (active) | 73.3% (active) | 4% | 98% (active) | 58.5% | 40% | 98% (active) | 86.3% (active)
16 | COc1ccc(C(=O)C2=C(C)Nc3ccc(Br)cc3S2)cc1 | -2% | 27% | 4.55% | -2% | 20% | 14.1% | -12% | 44% | -4.7% | -8% | 16% | -3.4% | -9% | 38% | -0.3% | -7% | 23% | 12.4%
17 | CCC(CC)N(CCNc1cc(OC)cc2cccnc12)CC(C)C | 7% | 7% | 60.8% | 1% | 0% | 26% | 4% | 12% | 53.6% | 9% | -6% | 49.5% | 4% | 11% | 57% | 4% | 10% | 67.8%
18 | CN(/N=C/c1ccc([N+](=O)[O-])o1)C(N)=O | 10% | 44% | 80% (active) | 4% | 18% | 49.5% | 10% | 57% | 87.3% (active) | 3% | 17% | 49.5% | 6% | 28% | 46.3% | 22% | 58% | 89.4% (active)
19 | NCCNC[Si](c1ccccc1)(c1ccccc1)c1ccccc1 | -13% | 92% (active) | 7.6% | -3% | 92% (active) | -21.4% | -10% | 84% (active) | 8.2% | -4% | 96% (active) | 5.3% | -10% | 94% (active) | 17.6% | -12% | 87% (active) | 11.4%
